Test results taken from ChEMBL document CHEMBL4513216, “Probing the Open Global Health Chemical Diversity Library for Multistage-Active Starting Points for Next-Generation Antimalarials” (ACS Infect Dis, 2020).
In all, about 69,000 compounds went through this assay and about 8,600 (12%) showed an effect of 50% or more. This excerpt belongs to a sample that is enriched for strong results.

What follows are compounds tested on Plasmodium berghei (assay: Screen against P. berghei liver stage (PbLuc), transformed with Luciferase, at 10uM). Settings: tested at 10 uM.
Type: functional, HepG2

Compared with `COc1ccc(F)c(CNC2CCCc3nc(N(C)C)ncc32)c1` (stereo not drawn), `Oc1cc(CNCCN2CCCCC2)nc2c(F)cccc12` is lower in INHIBITION: 37.6% for the first, 13.7% for the second.

Going from `O=C(CCCOCc1ccccc1)N1CCCC(n2cncn2)C1` (stereo not drawn) to `Cn1cc(Cl)cc1C(=O)N1CCCN(Cc2ccccc2)CC1`, the INHIBITION falls from 21.6% to 16.97%.

Compared with `Cc1nn(C2CCS(=O)(=O)C2)c(C)c1CC(=O)NCc1ccccc1Cl` (stereo not drawn), `Cc1cc(CNC(=O)N2CCc3ccccc3C2CO)c(C)o1` (stereo not drawn) is higher in INHIBITION: -8.9% for the first, 2.43% for the second.

Going from `CNC(=O)NC(=O)CCN1CCCC1c1nc(C2CCCCC2)co1` (stereo not drawn) to `O=C(CC1CCCC1)N1CCC(c2nnc(-c3ccccn3)o2)CC1`, the INHIBITION falls from -11.3% to -18.1%.

Compared with `CN(C)C[C@]12COC[C@H]1CN(C(=O)Cc1ccc3c(c1)OCO3)C2`, `Cn1cnnc1SCc1cc2c(cc1Br)OCO2` is higher in INHIBITION: 23.5% for the first, 49% for the second.

First: CC(O)(CN1CCN(CCO)CC1)c1cccc(C(F)(F)F)c1 (stereo not drawn)
Second: OC1(CN2CCCC2)COCCN(c2cc(C(F)(F)F)ccn2)C1 (stereo not drawn)
The INHIBITION of the first is higher: -14% for the first, -16% for the second.

First: Cc1nc2cc(-c3nccn3C)nn2c(N2CCC(O)CC2)c1C
Second: Cc1cc(C)nc(N(C)CCn2ccnc2C)n1
The INHIBITION of the first is higher: 12.3% for the first, -45.7% for the second.

Compared with `O=C1COC2(COCCN(c3ccccn3)C2)CN1c1cccc(F)c1` (stereo not drawn), `CC(=O)N1CCN(Cc2cccc3c2sc2ccccc23)CC(O)C1` (stereo not drawn) is higher in INHIBITION: 31.2% for the first, 84.6% for the second.

Going from `c1ccc(CN2CCc3c(CNc4nccs4)n[nH]c3C2)nc1` to `CN(C)C(=O)c1cn[nH]c1C1(C)CCCN(Cc2ccccn2)C1` (stereo not drawn), the INHIBITION rises from 34.4% to 40%.

First: Fc1cnc(N2CCOCC3(CCCN(c4nncs4)C3)C2)nc1 (stereo not drawn)
Second: CCN1CCOCC2(CCCN(c3nncs3)C2)C1 (stereo not drawn)
The INHIBITION of the first is lower: 41.5% for the first, 52.3% for the second.

Going from `CCS(=O)(=O)N1CCCC2(COCCN(c3nncs3)C2)C1` (stereo not drawn) to `Cn1cncc1CN1CCC2(CC1)COCCN(S(C)(=O)=O)C2`, the INHIBITION falls from 28.2% to 4.68%.

First: Cc1cc(F)ccc1-n1cc(O)c(C(=O)NCC[S+](C)[O-])n1 (stereo not drawn)
Second: O=C(CCNCc1cc(O)c2cc(F)ccc2n1)N1CCCC1
The INHIBITION of the first is higher: 36.2% for the first, 30.4% for the second.

Compared with `COc1ccccc1COCC(O)CN1CCC(c2ccn[nH]2)CC1` (stereo not drawn), `CC(=O)N1CCN(Cc2c(C)ccc3ccccc23)CC(O)C1` (stereo not drawn) is lower in INHIBITION: 46.2% for the first, 44.3% for the second.

Going from `Cn1cc(CN2CCn3cnc(COCC4CC4)c3C2)cn1` to `OCCn1nccc1C1CCN(Cc2nc(C3CC3)no2)CC1`, the INHIBITION rises from 5.63% to 33.7%.

Compared with `CC(=O)N1CCN(Cc2c(C)sc3ccccc23)CC(O)C1` (stereo not drawn), `Cc1cc(C(=O)N2CCC(Nc3cccnc3)CC2)c(C)s1` is lower in INHIBITION: 35.4% for the first, -19.5% for the second.

Compared with `Cc1cnn(CCNCc2cccc(C#N)c2)c1`, `Cc1ccc2nc(CNCCCN3CCCC3)cc(O)c2c1` is higher in INHIBITION: 32.2% for the first, 41.5% for the second.

Going from `CN(Cc1ccccc1)C(=O)c1nc(S(C)(=O)=O)n2ccccc12` to `CN(Cc1ccccn1)C(=O)c1nc(S(C)(=O)=O)n2ccccc12`, the INHIBITION falls from 52% to 36.85%.

Going from `CC(C)CCN(C)C(=O)c1nc(S(C)(=O)=O)n2ccccc12` to `Cc1ccc(S(=O)(=O)NC(=O)CCOCC(C)C)s1`, the INHIBITION rises from 46.5% to 55.9%.

First: N#CC1CCCN(S(=O)(=O)c2ccc(C(=O)NCC(F)F)cc2)C1 (stereo not drawn)
Second: N[C@H]1CCCN(S(=O)(=O)c2ccc(C(=O)NCC(F)F)cc2)C1
The INHIBITION of the first is lower: 49.2% for the first, 66.1% for the second.

Compared with `O=C(NCC(F)F)c1ccc(S(=O)(=O)N2CCCC(O)C2)cc1` (stereo not drawn), `O=S(=O)(CCNCc1cc(O)c2cc(F)ccc2n1)N1CCCC1` is higher in INHIBITION: 37.3% for the first, 58.2% for the second.

Compared with `CN(C(=O)c1ccn(C)n1)[C@@H]1CCC[C@@H](Oc2ccccc2)[C@@H]1O`, `CN(C(=O)c1cn(C)cn1)[C@@H]1CCC[C@@H](Oc2ccccc2)[C@@H]1O` is higher in INHIBITION: 35.2% for the first, 60.5% for the second.

Compared with `Cc1cnc(C(=O)N(C)[C@@H]2CCC[C@@H](Oc3ccccc3)[C@@H]2O)cn1`, `NC(=O)c1cc(C2CCCN(CCCOc3ccc(F)cc3)C2)n[nH]1` (stereo not drawn) is lower in INHIBITION: 17.1% for the first, 14.22% for the second.

Going from `Cc1noc(C)c1-c1cncc(C2CCCN2Cc2nccs2)n1` (stereo not drawn) to `Cc1cc(C)c2c(NCCC3(O)CCCC3)ncnc2n1`, the INHIBITION rises from 15.9% to 42.3%.

First: O=C(CC1CCCO1)N1CCCN(c2cccnn2)CC1 (stereo not drawn)
Second: Cc1ccc(C(=O)N2CCC3(CC2)CC(N2CCCC2)C3)cc1
The INHIBITION of the first is lower: 7.12% for the first, 39.9% for the second.

Going from `CN(C)C(=O)CN1CCC2(CC1)CC(=O)c1ccc3ccccc3c1O2` to `O=S1(=O)NC(c2ccnc(N3CCCC3)n2)=Nc2ccccc21`, the INHIBITION falls from 41.1% to 33.2%.

Going from `O=C1CCCN1CCCNCc1cc(O)c2cccc(F)c2n1` to `O=C1CCCN1CCCNCc1cc(O)c2cccc(Cl)c2n1`, the INHIBITION rises from -15.8% to -13.4%.

Compared with `Oc1cc(CNCCCN2CCCC2)nc2ccc(F)cc12`, `CN1CCN(CCCNCc2cc(O)c3cc(F)ccc3n2)CC1` is higher in INHIBITION: 62.8% for the first, 65.6% for the second.

Going from `OCC1CCCCN1CCCNCc1cc(O)c2cc(F)ccc2n1` (stereo not drawn) to `O=C(c1ccc(F)cc1)N1CCC2(CC1)CC(N1CCOCC1)C2`, the INHIBITION falls from 25.7% to -24.5%.

Going from `CC(NCc1c(C(C)C)nn(C)c1N1CCOCC1)C(=O)N(C)C` (stereo not drawn) to `CNC(=O)C1CN(C)CCN1c1nc(C)cc(C)n1` (stereo not drawn), the INHIBITION falls from 19.45% to -5.8%.

Compared with `CCn1ccc2ccnc(CC3CN(C(=O)c4cnco4)C3)c21`, `Cc1ccc(C(=O)N2CCC3(CC2)CC(N2CCOCC2)C3)cc1` is higher in INHIBITION: 1.62% for the first, 55.7% for the second.

Going from `CN1CC2(CCCCN2C(=O)c2ccsc2)CC1=O` (stereo not drawn) to `COC(=O)Cn1c(=O)[nH]c2cn(-c3ccc(Cl)cc3)c(=O)n21`, the INHIBITION falls from 35.8% to 0.547%.

Going from `Cc1oc(C)c(C(=O)NCc2cccc(C(N)=O)c2)c1C` to `Cc1ccc(S(=O)(=O)NC(=O)CCOCc2ccccc2)s1`, the INHIBITION rises from -39.7% to 36.3%.

First: CC(C)COCCC(=O)NS(=O)(=O)c1ccc(Cl)s1
Second: CCOCCCC(=O)NS(=O)(=O)c1ccc(C)s1
The INHIBITION of the first is higher: 62.4% for the first, 11.3% for the second.

Going from `COc1ccccc1OCC(=O)NS(=O)(=O)c1ccc(Cl)s1` to `CC(=O)c1ccc(OCC(=O)NS(=O)(=O)c2ccc(Cl)s2)cc1`, the INHIBITION rises from 31.3% to 36.8%.
